Results from the supplement of paper PMC10849652.
About 8,800 targets were measured; listed, in parts, are those with a hit and a random draw of the rest. About 0.5% of all pairs of compound and target were hits. Unmarked numbers belong to inactive results.

Assays:
Test in all cases: log2 fold change, soluble protein after heating vs DMSO (PISA); higher = thermal stabilisation; K562 lysate, 10 uM; active = over 0.2 and 3.5 SD of the protein, either way, in both replicates (recomputed)
[1] = compound: CN1CC[C@H](c2c(O)cc(O)c3c(=O)cc(-c4ccccc4Cl)oc23)[C@H](O)C1 [alvocidib]
Procedure, shortened: (§1)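 Soluble protein was defined as the supernatant remaining after 21,000xg for 90 min, following pooling of heated aliquots and adjustment to 0.5% NP-40 at 4°C. Before that, crude K562 extract at 1 mg/mL protein in PBS pH 7.4 with 1 mM MgCl2 was treated with 10 μM compound for 30 min and heated for 3 min across 48°C-58°C. Quantification used TMTpro 16plex LC-MS/MS with channel sums equalised, and values are log-two fold changes in thermal stability relative to solvent controls from duplicates.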

[2] = compound: CN1CCc2c(c3ccccc3n2Cc2ccc(C(=O)NO)cc2)C1 [Tubastatin A]
Procedure, shortened: as §1

[3] = compound: CNC(=O)C1=CC=CC=C1NC2=NC(=NC=C2Cl)NC3=C(C=C(C=C3)N4CCOCC4)OC
Procedure, shortened: as §1

[4] = compound: CNC(=O)c1ccc(Nc2ncc(C(F)(F)F)c(NCc3nccnc3N(C)S(C)(=O)=O)n2)cc1 [defactinib]
Procedure, shortened: as §1

[5] = compound: CNc1nc(-c2ccc3c(N)n[nH]c3c2)cc(N2C[C@@H](C(=O)NC3CCCCC3)CC[C@H]2C)n1
Procedure, shortened: as §1

[6] = compound: COC(=O)N[C@@H](C)CNc1nccc(-c2cn(C(C)C)nc2-c2cc(Cl)cc(NS(C)(=O)=O)c2F)n1 [encorafenib]
Procedure, shortened: as §1

[7] = compound: COC(=O)[C@H](CCSC)NC(=O)C1=C(C=C(C=C1)NC[C@H](CS)N)C2=CC=CC=C2
Procedure, shortened: as §1

[8] = compound: COc1cc(Nc2ncc3c(n2)-c2ccc(Cl)cc2C(c2c(F)cccc2OC)=NC3)ccc1C(=O)O [alisertib]
Procedure, shortened: as §1

[9] = compound: COc1cc2nc(-c3cc(F)ccc3O)nc(N[C@@H]3CNC[C@H]3C(C)(C)O)c2cc1OC
Procedure, shortened: as §1

[10] = compound: COc1cc2ncnc(Nc3ccc(F)c(Cl)c3)c2cc1OCCCN1CCOCC1 [gefitinib]
Procedure, shortened: as §1

UniProt Q6ZWL3, sequence (Q6ZWL3 whole entry, looked up): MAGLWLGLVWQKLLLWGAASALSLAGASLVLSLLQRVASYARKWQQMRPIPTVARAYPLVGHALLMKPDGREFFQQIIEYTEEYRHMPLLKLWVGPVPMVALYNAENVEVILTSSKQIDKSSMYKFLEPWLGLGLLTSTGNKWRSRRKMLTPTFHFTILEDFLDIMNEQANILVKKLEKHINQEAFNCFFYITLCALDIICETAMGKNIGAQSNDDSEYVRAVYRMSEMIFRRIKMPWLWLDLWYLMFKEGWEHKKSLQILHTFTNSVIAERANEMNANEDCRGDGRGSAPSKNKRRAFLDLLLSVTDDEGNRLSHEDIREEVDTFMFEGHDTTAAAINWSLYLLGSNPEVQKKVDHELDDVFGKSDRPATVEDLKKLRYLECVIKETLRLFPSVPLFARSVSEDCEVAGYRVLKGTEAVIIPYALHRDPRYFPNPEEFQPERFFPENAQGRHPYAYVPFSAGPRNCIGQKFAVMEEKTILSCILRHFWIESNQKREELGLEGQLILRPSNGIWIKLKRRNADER
UniProt Q5D0E6, sequence (Q5D0E6 whole entry, looked up): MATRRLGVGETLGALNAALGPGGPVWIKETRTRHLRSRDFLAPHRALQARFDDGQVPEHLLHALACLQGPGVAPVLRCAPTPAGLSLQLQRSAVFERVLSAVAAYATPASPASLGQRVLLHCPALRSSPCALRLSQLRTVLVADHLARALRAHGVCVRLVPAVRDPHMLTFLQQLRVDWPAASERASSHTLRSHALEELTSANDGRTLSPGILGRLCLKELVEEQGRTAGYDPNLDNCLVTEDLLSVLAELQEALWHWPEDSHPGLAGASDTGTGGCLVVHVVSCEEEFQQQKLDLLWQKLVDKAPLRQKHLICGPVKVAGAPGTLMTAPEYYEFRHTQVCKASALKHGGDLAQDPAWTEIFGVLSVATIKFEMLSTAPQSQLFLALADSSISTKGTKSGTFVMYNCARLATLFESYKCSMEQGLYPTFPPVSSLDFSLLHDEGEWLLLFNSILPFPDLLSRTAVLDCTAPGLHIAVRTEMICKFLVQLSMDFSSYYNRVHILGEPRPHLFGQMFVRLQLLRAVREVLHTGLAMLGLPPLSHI
UniProt A8TX70, sequence (A8TX70 whole entry, looked up): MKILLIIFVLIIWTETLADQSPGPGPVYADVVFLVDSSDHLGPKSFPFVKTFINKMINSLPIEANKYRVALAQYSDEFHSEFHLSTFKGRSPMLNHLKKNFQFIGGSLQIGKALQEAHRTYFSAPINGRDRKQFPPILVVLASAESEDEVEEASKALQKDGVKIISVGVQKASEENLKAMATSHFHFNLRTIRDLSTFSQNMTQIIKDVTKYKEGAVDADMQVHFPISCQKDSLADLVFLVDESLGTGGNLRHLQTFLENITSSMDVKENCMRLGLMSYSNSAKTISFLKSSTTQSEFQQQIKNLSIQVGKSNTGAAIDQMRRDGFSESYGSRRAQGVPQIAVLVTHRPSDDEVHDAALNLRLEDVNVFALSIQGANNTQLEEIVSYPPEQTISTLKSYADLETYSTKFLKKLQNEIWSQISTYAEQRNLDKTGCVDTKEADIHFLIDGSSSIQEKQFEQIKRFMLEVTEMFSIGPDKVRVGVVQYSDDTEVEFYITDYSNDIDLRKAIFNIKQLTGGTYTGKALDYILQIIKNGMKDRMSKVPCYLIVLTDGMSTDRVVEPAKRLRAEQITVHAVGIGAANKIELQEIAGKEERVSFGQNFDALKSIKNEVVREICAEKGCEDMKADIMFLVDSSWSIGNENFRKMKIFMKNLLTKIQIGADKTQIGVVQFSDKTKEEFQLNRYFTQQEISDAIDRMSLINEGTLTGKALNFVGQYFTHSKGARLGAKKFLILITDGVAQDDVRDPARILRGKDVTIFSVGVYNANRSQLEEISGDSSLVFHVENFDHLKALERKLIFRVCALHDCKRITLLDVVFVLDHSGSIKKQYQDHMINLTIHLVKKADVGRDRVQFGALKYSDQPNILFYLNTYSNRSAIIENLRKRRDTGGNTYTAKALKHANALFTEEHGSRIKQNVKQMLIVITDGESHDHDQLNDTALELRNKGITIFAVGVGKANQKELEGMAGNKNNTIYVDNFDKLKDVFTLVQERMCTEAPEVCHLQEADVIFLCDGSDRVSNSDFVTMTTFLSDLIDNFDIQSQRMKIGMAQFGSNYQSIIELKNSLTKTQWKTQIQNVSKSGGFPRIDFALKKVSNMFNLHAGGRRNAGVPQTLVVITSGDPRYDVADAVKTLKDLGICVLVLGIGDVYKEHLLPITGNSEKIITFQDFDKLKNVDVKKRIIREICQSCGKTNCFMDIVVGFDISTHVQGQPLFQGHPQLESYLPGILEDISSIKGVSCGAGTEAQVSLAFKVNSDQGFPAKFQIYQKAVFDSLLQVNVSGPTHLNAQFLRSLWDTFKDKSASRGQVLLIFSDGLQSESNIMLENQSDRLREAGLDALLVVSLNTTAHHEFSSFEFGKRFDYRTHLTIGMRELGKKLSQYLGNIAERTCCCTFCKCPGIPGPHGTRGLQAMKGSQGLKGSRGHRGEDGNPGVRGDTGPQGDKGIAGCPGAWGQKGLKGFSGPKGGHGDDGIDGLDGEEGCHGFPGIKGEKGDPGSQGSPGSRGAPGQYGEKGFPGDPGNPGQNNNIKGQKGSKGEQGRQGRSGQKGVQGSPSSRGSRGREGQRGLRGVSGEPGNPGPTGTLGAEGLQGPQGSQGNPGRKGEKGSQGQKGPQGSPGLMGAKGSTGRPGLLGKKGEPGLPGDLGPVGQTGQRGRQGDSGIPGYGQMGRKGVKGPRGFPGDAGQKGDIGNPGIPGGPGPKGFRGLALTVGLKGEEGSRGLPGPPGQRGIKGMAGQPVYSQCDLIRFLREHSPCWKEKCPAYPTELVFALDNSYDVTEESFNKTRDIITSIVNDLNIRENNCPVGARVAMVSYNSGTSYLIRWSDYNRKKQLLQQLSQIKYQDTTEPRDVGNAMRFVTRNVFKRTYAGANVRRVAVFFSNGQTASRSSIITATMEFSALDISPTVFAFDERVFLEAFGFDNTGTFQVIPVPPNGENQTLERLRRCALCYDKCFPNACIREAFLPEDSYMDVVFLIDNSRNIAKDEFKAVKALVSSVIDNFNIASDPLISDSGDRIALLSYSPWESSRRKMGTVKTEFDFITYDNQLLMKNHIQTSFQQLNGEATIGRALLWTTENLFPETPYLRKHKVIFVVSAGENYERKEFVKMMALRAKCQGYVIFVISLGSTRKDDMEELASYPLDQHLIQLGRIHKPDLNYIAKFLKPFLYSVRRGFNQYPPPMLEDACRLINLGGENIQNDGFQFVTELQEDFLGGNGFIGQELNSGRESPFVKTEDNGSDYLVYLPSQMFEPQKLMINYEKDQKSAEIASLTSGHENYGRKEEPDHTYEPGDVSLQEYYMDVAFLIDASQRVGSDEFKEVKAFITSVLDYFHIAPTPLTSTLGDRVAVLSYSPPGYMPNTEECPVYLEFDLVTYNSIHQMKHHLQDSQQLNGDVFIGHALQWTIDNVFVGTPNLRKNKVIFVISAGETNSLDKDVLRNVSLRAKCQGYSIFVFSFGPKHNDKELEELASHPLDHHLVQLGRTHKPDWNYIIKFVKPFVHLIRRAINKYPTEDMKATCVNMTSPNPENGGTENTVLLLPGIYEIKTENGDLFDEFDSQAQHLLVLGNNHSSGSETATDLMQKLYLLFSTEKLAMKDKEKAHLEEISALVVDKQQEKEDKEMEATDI
UniProt Q6UX07, sequence (Q6UX07 whole entry, looked up): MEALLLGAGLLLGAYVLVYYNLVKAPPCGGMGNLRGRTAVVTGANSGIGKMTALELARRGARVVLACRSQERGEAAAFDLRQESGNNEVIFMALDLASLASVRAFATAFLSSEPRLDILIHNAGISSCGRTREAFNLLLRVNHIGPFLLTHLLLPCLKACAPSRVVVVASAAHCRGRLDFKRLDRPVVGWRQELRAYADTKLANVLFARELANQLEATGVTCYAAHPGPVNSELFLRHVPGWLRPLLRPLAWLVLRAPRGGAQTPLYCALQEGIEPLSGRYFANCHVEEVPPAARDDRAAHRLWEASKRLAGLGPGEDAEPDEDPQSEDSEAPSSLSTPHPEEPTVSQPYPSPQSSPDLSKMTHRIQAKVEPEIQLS
UniProt Q8WXC6, sequence (Q8WXC6 whole entry, looked up): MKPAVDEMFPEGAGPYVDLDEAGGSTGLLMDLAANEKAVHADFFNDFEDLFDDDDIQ
UniProt Q9BW66, sequence (Q9BW66 whole entry, looked up): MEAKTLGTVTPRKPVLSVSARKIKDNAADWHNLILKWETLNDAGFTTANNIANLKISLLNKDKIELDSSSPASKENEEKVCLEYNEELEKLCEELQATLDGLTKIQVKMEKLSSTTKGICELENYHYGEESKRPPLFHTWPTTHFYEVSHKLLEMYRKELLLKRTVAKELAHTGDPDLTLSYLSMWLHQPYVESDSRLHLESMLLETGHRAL
UniProt Q14019, sequence (Q14019 whole entry, looked up): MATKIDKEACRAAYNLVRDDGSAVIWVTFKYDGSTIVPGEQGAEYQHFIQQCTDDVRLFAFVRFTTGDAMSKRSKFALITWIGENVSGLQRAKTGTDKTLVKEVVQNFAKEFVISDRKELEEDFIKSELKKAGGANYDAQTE
UniProt Q9NYP3, sequence (Q9NYP3 whole entry, looked up): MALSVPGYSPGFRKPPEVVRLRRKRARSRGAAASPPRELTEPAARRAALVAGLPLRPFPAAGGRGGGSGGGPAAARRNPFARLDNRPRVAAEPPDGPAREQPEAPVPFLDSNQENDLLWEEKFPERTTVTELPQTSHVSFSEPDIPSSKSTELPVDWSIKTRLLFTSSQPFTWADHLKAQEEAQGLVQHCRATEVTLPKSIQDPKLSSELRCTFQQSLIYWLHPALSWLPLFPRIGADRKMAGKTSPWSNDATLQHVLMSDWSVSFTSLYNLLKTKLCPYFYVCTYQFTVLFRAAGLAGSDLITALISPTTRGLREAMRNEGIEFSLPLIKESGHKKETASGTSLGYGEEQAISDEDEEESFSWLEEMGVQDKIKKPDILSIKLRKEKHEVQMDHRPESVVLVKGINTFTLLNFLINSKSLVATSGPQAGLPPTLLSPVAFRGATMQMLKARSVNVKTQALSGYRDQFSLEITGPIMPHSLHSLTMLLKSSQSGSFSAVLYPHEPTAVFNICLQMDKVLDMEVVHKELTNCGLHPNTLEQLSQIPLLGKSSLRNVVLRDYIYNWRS

Target | log2 fold change [1] | log2 fold change [2] | log2 fold change [3] | log2 fold change [4] | log2 fold change [5] | log2 fold change [6] | log2 fold change [7] | log2 fold change [8] | log2 fold change [9] | log2 fold change [10]
CYCS (UniProt P99999) | -0.003 | 0.027 | 0.009 | 0.04 | 0.018 | -0.004 | -0.04 | -0.019 | -0.002 | 0.003
CSNK1G3 (UniProt Q9Y6M4) | 0.032 | 0.064 | 0.014 | 0.069 | 0.03 | 0.018 | -0.033 | -0.005 | 0.459 (active) | -0.005
COG4 (UniProt Q9H9E3) | 0.028 | -0.131 | 0.025 | 0.029 | -0.003 | 0.079 | 0.011 | 0.016 | 0.022 | 0.009
CLP1 (UniProt Q92989) | -0.103 | -0.179 | 0.004 | 0.071 | -0.037 | 0.02 | 0.023 | -0.002 | 0.031 | 0.033
CHEK2 (UniProt O96017) | 0.093 | -0.007 | 0.207 (active) | 0.022 | -0.085 | -0.022 | 0.092 | 0 | -0.052 | 0.09
COL6A5 (UniProt A8TX70) | -0.544 | 0.029 | -0.048 | -0.111 | 0.256 | -0.088 | 0.1 | -0.038 | 0.07 | -0.034
CORO7 isoform 3 (UniProt P57737) | 0.023 | -0.087 | -0.008 | 0.028 | 0.007 | -0.008 | 0.114 | 0.007 | -0.069 | -0.047
DEF6 (UniProt Q9H4E7) | -0.036 | -0.154 | 0.027 | -0.07 | 0.039 | 0.019 | -0.002 | 0.097 | 0.013 | -0.01
DHRS1 (UniProt Q96LJ7) | -0.057 | 0.02 | 0.188 | -0.238 | -0.012 | 0.164 | -0.102 | 0.059 | 0.028 | -0.075
CIC (UniProt I3L2J0) | 0.005 | -0.03 | 0.072 | 0.041 | 0.035 | -0.002 | 0.052 | -0.027 | 0.158 | -0.098
COTL1 (UniProt Q14019) | 0.021 | 0.004 | -0.021 | -0.04 | -0.008 | -0.033 | -0.029 | -0.009 | -0.001 | -0.002
DIAPH1 (UniProt O60610) | 0.03 | 0 | -0.003 | -0.018 | -0.013 | 0.003 | 0.051 | 0.005 | 0.006 | -0.001
CNOT6L (UniProt Q96LI5) | -0.091 | 0.022 | 0.022 | 0.046 | 0.013 | 0.036 | 0.066 | -0.005 | 0.037 | -0.033
CXXC1 isoform 2 (UniProt Q9P0U4) | -0.003 | -0.138 | -0.021 | -0.004 | 0.468 (active) | -0.032 | 0.152 | 0.069 | 0.068 | 0.015
CORO1A (UniProt P31146) | 0 | -0.02 | 0.013 | -0.034 | 0.037 | -0.051 | 0.144 | -0.018 | -0.021 | -0.037
DDX20 (UniProt Q9UHI6) | 0.042 | -0.213 | -0.001 | -0.03 | -0.026 | 0.076 | 0.01 | 0.016 | -0.006 | 0.025
CSDE1 isoform 4 (UniProt O75534) | 0 | -0.104 | 0.01 | 0 | -0.014 | -0.008 | 0.209 (active) | 0.004 | -0.021 | -0.014

Target | log2 fold change [1] | log2 fold change [2] | log2 fold change [3] | log2 fold change [4] | log2 fold change [5] | log2 fold change [6] | log2 fold change [7] | log2 fold change [8] | log2 fold change [9] | log2 fold change [10]
CSAD isoform 3 (UniProt Q9Y600) |  | 0.082 | -0.044 |  |  |  |  |  |  | 
DLGAP5 isoform 3 (UniProt Q15398) | 0 |  |  |  | -0.051 |  |  |  |  | 
CPLX1 (UniProt O14810) |  | 0.04 |  | 0.144 | -0.127 | -0.017 | -0.415 |  | -0.005 | 
DAZAP1 (UniProt K7EQ02) |  |  |  |  |  |  |  | 0.071 |  | -0.084
CLASP2 (UniProt O75122) | -0.139 | -0.066 |  | 0.002 |  | 0.058 | -0.071 | 0.182 | 0.037 | -0.047
DDR1 isoform 5 (UniProt Q08345) | -0.034 | 0.052 |  |  | 0.147 | 0.044 | -0.094 | 0 |  | 0.046
CLIP1 isoform 2 (UniProt P30622) | 0.029 | 0.117 | -0.085 |  | 0.088 | -0.012 | -0.015 | -0.033 | -0.017 | -0.005
DALRD3 (UniProt Q5D0E6) | -0.016 |  | -0.026 | 0.033 |  | 0.054 | -0.391 |  | -0.004 | 
COPS9 (UniProt Q8WXC6) |  | -0.272 | 0.087 |  |  |  |  |  | 0.163 | 
CSNK1G3 isoform 4 (UniProt Q9Y6M4) |  |  |  |  |  |  |  |  | 0.53 | 
CSDE1 isoform 3 (UniProt O75534) | 0.029 | -0.014 |  |  |  |  |  | -0.011 | 0.28 | -0.09
CXCL14 (UniProt O95715) |  |  |  | -0.235 |  | -0.034 | 0.066 |  |  | 
CSNK1A1 isoform 3 (UniProt P48729) |  | -0.138 |  |  | 0.068 |  |  |  |  | 
CINP isoform 3 (UniProt Q9BW66) | -0.056 | -0.107 |  | -0.056 | 0.028 | 0.003 | 0.062 | 0 | 0.064 | -0.24
DONSON (UniProt Q9NYP3) | 0.04 | -0.079 | 0.069 |  | 0.005 |  |  | -0.05 | 0.028 | 0.075
CYP4V2 (UniProt Q6ZWL3) |  | -0.1 | -0.007 |  | 0.045 |  |  |  | -0.066 | 
DHRS13 (UniProt Q6UX07) |  | -0.087 | -0.083 |  | 0.004 |  |  | -0.211 | -0.138 | 0.036
